In the supplement of paper PMC10681739:

biological target: RUNX1 (UniProt Q01196); test: RUNX1 binding intensity (PBM fluorescence) in presence of ETS1, normalised to RUNX1-only experiment (arbitrary fluorescence units); higher = stronger binding; settings: RUNX1 concentration 2 nM; ETS1 concentration 25 nM
Description: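 Cooperative gcPBM on 36-bp genomic probes with neighbouring ETS1 and RUNX1 sites. Recombinant human RUNX1 (2 nM) was incubated alone or with ETS1 (25 nM) and detected with anti-RUNX1 antibody plus Alexa488 secondary. Values are medians over 4 replicate spots; the RUNX1+ETS1 data were normalised to the RUNX1-only data. The probes sit in constant array flanks that are not printed.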
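Note: Full-length recombinant human ETS1 or RUNX1 bound to double-stranded 36-bp genomic probes on microarrays, detected by protein-specific primary antibody and Alexa488 secondary, spot fluorescence as median of four replicate spots.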

Sequence of RUNX1 (Q01196 whole entry): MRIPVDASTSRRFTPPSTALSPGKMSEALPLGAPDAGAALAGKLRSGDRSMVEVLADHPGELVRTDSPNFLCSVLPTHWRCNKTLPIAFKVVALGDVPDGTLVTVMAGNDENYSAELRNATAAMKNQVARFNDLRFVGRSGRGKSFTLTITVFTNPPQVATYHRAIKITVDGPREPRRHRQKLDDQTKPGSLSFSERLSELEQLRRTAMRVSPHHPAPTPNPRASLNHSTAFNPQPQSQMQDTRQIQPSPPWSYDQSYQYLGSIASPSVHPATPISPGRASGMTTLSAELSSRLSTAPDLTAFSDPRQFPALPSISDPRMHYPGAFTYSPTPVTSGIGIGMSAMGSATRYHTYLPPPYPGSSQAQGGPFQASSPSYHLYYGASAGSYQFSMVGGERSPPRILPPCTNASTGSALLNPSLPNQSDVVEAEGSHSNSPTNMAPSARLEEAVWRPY

Row | Sequence | RUNX1 binding intensity
1 | GATGACTTCCTCAGTTCAGGGCTATGTGCGGGGGAG | 1060
2 | TGAGCCCTACTTCCGGTGGTGCTGTGGTCTGCCCCT | 2330
3 | TTTCCACTTCCTGTTCTACTTGTGGCTACTGACTCA | 3380
4 | AAAGAACTTCCTGAGGTGCTTGAGGTTAGGCTATGG | 1660
5 | GTTGGGCTTTGAGGATGTGGGTTCTAGAAGTTTACA | 1050
6 | AACAGGCAAAGGACAGGATGTGGTGAGCGTCGGCCC | 3040
7 | TGGCTGTGAGCTGCAGGATGTGGTCAGGAGAGGAAG | 2310
8 | GCAGTTTCAAGAGGATGTGGTCTCTTTCACTGCCTG | 1080
9 | AACAGAGACCCGGAAGTTGTGGGACGAAGCCAGGAC | 1260
10 | ATTTCCATTTCCGGACTCTTCTCCTGCCCGCAGGGC | 3660
11 | CTCTTCAGCAGGAAATGATGTGGTAAAACAGGGTTA | 1390
12 | GTACTGAGTCACAGGAAACCACAAGGGAAGGGTCCC | 3070
13 | TGCAGCGCATCCTGGGACGTGCGGGCGGTGCATGAG | 923
14 | TGAAGTTGGTGTTTTCCGGGGGCGGTTTTTCCATTG | 969
15 | AGAGCCACATCCCGCGCAGAGGACCGCGGCGACCGG | 927
16 | CCAACACAGGAAATAATTTGAAACCACAATCAGAAA | 3290
17 | GAGCAGTGGTGGGAAATGTGGGGTTGGGGGTAAAGG | 843
18 | GGGGCAGGAAGTGGAGGTTTGAAGTGGTTTAGAGTA | 1350
19 | TGGCTGTCACTTCCTGTCCCACTGTGGTTCCTGGGA | 1820
20 | GTGGCGGGGCGGAAGTTCACATGTGTGGTATGTAGA | 1430

Row | Sequence | RUNX1 binding intensity
21 | GCGCGGACAGAGAAAGGATGTGGTATAGCAGAAAGT | 884
22 | CATGTGCTTCCGGCTTGATCTGTGGTTATTCTGGTT | 3010
23 | CCATTCTTCCGGTGGAGATGGCTGCGGCCGTGGCGG | 2240
24 | CCCTGGGGCCCCACTTCCTTGCCCACAAGAAAGGAC | 1360
25 | CCCATTTCCTGCTCTCCAGAGTTAACCACTGAAGTC | 3490
26 | CTTCTGGCGGAAGCGGCACAAGCCGCAGTACAGCGC | 1190
27 | GGGCTCGGGGAGGAAGCGGTGGTTTCTCTTTGAAGC | 970
28 | GACAATGAGCGCACAGGATGTGGTTTGGCGGCAGGG | 3690
29 | GGCCCAGGAAAGAGGCAGGGGTGCGGTTTCCCTCCG | 1480
30 | GAAATCACATCCTTTTGCAAAACCACAGGTGTTTTG | 3340
31 | CCCAGCCCTGCTGCCGGATGTGGTGAGGCCCAGGTG | 5400
32 | TGCCGCGGATACCCAGCCAGCGGCAGTGCGGTTAAC | 1210
33 | TGAGCACTGAGCACTTCCTGTGGCTTCTGAAGCTCC | 1310
34 | GCAGTCAGAAGGTGCGGATGCGGTAAGGTATGCGCT | 1270
35 | AAGGGAGCCGCCCGGAAACCGCGCGGCAAAGATGCC | 1050
36 | GCACGGCGGAATTTCAAATGGGGTTTTGTGGTTTCT | 1280
37 | TGCGACGGAAGCAGGAACTTGCTAACCACAAAACCC | 3420
38 | AGCTGCTGTTTTCCGGCTGCGGCACTGGATGAAGGA | 1350
39 | CCCTCTCTTCTTCCTCCCCCACCACAAAAGTCACAG | 2280
40 | AGCTTCCTGTTTGGCCTTGCTGATGTCACCGCATTA | 2360
